Measurements reported in PubChem BioAssay (NCATS).
Results filed as inconclusive are left out. The source made the active and inactive calls. Unless noted, calls follow the shape of the dose curve; as a rule, active = well fitted curve in the direction sought with a large enough effect; inconclusive = small, poorly fitted or top-dose-only effect, or another doubt; inactive = no such curve, though single readings can be large; an effect the other way counts as inactive or inconclusive.

Assays:
[1] = Cell Viability - LYMP2-015 (AID 971);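 also: cells exposed to compound for 24 h; 0% = DMSO only and full effect = 92 µM tetraoctylammonium bromide; nearly all actives have a fitted effect of over 55% in size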
How it was run: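 Acute toxicity was scored as a concentration-dependent drop in intracellular ATP in lymphoblastoid cells after 24 hr compound exposure in complete medium. Detection used CellTiter-Glo luciferase luminescence.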

[2] = Cell Viability - LYMP2-017 (AID 972);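 also: series mostly up to about 92 µM; cells exposed to compound for 24 hours at 37 °C; % is scaled to controls: 0 for no effect and ±100 for the full control effect; nearly all actives have a fitted effect of over 55% in size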
How it was run: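 Steps: plate 2500 lymphoblastoid cells per well; incubate 5 hr at 37 C; add compound across a concentration series and incubate 24 hr at 37 C; add CellTiter-Glo and read luminescence after 30 min at room temperature; fit Hill curves for AC50.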

[3] = Cell Viability - LYMP2-021 (AID 974);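 also: compound exposure lasts 24 hours at 37 °C; % is scaled to controls: 0 for no effect and ±100 for the full control effect; nearly all actives have a fitted effect of over 55% in size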
How it was run: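 Concentration-response cytotoxicity in a human lymphoblastoid line: 24 hr treatment at 37 C in complete culture medium, tetraoctylammonium bromide as positive control, luminescent ATP quantitation as viability measure.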

[4] = Cell Viability - LYMP2-023 (AID 975);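 also: cellular ATP measured by luciferase luminescence as viability proxy; series mostly up to about 92 µM; cells exposed to compound for 24 hours at 37 °C; plate controls were DMSO only for no effect and 92 µM tetraoctylammonium bromide control for full effect; nearly all actives have a fitted effect of over 55% in size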
How it was run: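 Concentration-dependent drop in intracellular ATP measures acute cytotoxicity in a human lymphoblastoid line treated for 24 hours in complete culture medium. AC50 values are taken from Hill-equation fits of qHTS data.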

[5] = Cell Viability - LYMP2-025 (AID 976);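 also: series mostly up to about 92 µM; cells exposed to compound for 24 h at 37 °C; plate controls were DMSO only for no effect and tetraoctylammonium bromide control for full effect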
How it was run: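 In qHTS format, LYMP2-025 lymphoblastoid cells in complete culture medium received compound for 24 hr; ATP-based CellTiter-Glo signal gave viability, with AC50 derived by Hill equation.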

[6] = Cell Viability - LYMP2-002 (AID 977);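 also: series mostly up to about 92 µM; compound exposure lasted 24 h at 37 °C; plate controls were DMSO only for no effect and 92 µM tetraoctylammonium bromide for full effect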
How it was run: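 Cytotoxicity is scored as concentration-dependent loss of cellular ATP in a human lymphoblastoid line after 24 hr compound treatment at 37 C. AC50 is obtained by modelling concentration-response data with the Hill equation.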

[7] = Cell Viability - LYMP2-006 (AID 978);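 also: series mostly up to about 92 µM; cells exposed to compound for 24 hours; % is scaled to controls: 0 for no effect and ±100 for the full control effect; nearly all actives have a fitted effect of over 60% in size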
How it was run: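 Human lymphoblastoid cells (LYMP2-006), 2500/well in complete medium, were treated with compound for 24 hr at 37 C. Cellular ATP was read by CellTiter-Glo luminescence after 30 min, and AC50 values came from Hill-equation fits of concentration-response data.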

[8] = Cell Viability - LYMP2-014 (AID 983);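 also: series mostly up to about 92 µM; cells exposed to compound for 24 h at 37 °C; plate controls were DMSO only for no effect and 92 µM tetraoctylammonium bromide for full effect; nearly all actives have a fitted effect of over 50% in size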
How it was run: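 Decrease in intracellular ATP after 24 hr treatment at 37 C, measured by luciferase luminescence, indicated cytotoxicity. Concentration-response data were fitted with the standard Hill equation to give AC50.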

[9] = Cell Viability - LYMP2-026 (AID 989);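 also: cells exposed to compound for 24 h at 37 °C; % is scaled to controls: 0 for no effect and ±100 for the full control effect; nearly all actives have a fitted effect of over 50% in size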
How it was run: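 Concentration-dependent loss of intracellular ATP in human lymphoblastoid cells after 24 hr at 37 C, quantified by luciferase luminescence. AC50 derived from standard Hill equation.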

[10] = Cell Viability - LYMP1-002 - Assay at 24 hr (AID 993); also: % is scaled to controls: 0 for no effect and ±100 for the full control effect
How it was run: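 qHTS, LYMP1-002 lymphoblastoid, 24 h cpd, 37 C, CellTiter-Glo ATP luminescence; AC50 via Hill eq.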

[11] = qHTS Assay for Identification of Small Molecule Inducers of Hypoxia Response (AID 2120; active = well fitted curve in the direction sought with a large enough effect in the signal ratio, with a control signal flat, not every such curve was filed as active; the % refers to the signal ratio; also: 0% is about no effect)
How it was run: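 Induction of beta-lactamase reporter activity was measured in CellSensor HRE-bla ME-180 cells after 17 h compound treatment at 37 degrees C, using CCF4 substrate and the 460nm/530nm emission ratio to derive AC50 values.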

[12] = molecular target: Estrogen receptor (Homo sapiens) (UniProt P03372); experiment: qHTS assay for small molecule antagonists of estrogen receptor alpha signaling (AID 588513; active = well fitted curve in the direction sought with a large enough effect in the signal ratio, with a control signal flat, not every such curve was filed as active; the % refers to the signal ratio; also: % is scaled to controls: 0 for no effect and ±100 for the full control effect)
Chain of Estrogen receptor (Homo sapiens) (P03372 whole entry, looked up): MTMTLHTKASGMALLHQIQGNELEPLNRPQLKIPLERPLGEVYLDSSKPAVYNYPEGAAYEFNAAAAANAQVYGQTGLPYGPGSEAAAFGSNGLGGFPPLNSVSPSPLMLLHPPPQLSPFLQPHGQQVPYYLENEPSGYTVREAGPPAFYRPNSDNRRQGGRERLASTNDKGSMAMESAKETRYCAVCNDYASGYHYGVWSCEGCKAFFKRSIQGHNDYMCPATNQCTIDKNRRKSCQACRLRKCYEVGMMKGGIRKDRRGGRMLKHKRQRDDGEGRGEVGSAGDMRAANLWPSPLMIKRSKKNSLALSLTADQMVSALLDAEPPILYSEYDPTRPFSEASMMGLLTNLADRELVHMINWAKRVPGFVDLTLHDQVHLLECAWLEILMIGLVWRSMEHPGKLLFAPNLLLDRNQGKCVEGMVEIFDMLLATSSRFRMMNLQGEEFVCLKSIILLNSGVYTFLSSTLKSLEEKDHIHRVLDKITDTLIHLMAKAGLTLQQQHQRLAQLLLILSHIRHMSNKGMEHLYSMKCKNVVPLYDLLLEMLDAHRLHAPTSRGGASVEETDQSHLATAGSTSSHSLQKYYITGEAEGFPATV
How it was run: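 ER-alpha-UAS-bla GripTite HEK 293 cells in 2% charcoal/dextran-treated FBS medium; compounds titrated (1:2, duplicate), then stimulated with 0.5 nM 17-beta-estradiol for 18 h at 37C. CCF4 beta-lactamase fluorescence; Hill-fit IC50 and efficacy.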

[13] = molecular target: Bile acid receptor (Homo sapiens) (UniProt Q96RI1); experiment: qHTS assay for small molecule antagonists of farnesoid X receptor signaling (AID 588526; calls by dose curve; also: % is scaled to controls: 0 for no effect and ±100 for the full control effect)
Chain of Bile acid receptor (Homo sapiens) (Q96RI1 whole entry, looked up): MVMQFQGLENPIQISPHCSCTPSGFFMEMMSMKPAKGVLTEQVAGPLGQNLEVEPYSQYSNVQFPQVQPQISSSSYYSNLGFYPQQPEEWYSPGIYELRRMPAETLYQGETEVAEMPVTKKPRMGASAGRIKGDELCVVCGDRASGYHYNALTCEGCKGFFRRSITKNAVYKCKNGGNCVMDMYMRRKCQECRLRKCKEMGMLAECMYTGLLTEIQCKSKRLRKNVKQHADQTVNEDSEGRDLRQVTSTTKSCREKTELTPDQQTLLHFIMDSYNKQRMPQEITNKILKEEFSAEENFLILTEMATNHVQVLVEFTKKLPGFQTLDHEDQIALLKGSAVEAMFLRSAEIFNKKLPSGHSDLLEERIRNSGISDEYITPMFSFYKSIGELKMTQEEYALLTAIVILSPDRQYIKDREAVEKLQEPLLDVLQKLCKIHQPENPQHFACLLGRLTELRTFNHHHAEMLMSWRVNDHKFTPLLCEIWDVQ
How it was run: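 Beta-lactamase reporter antagonist mode: HEK293T FXR-UAS-bla cells, titrated compound, CDCA stimulation, 16 h 37 C, CCF4 dye 2 h RT. Data normalized to CDCA 50 uM and DMSO; Hill-fit IC50.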

[14] = molecular target: Glucocorticoid receptor (Homo sapiens) (UniProt P04150); experiment: qHTS assay for small molecule agonists of glucocorticoid receptor signaling (AID 588532; active = well fitted curve in the direction sought with a large enough effect in the signal ratio, with a control signal flat; the % refers to the signal ratio;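 also: 100% = dexamethasone at 0.1 µM and 0% = DMSO only wells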); conditions: HeLa MMTV-bla, beta-lactamase ratio, agonist, 18 h; stronger effect = higher value; percent of dexamethasone control, DMSO zero
Chain of Glucocorticoid receptor (Homo sapiens) (P04150 whole entry, looked up): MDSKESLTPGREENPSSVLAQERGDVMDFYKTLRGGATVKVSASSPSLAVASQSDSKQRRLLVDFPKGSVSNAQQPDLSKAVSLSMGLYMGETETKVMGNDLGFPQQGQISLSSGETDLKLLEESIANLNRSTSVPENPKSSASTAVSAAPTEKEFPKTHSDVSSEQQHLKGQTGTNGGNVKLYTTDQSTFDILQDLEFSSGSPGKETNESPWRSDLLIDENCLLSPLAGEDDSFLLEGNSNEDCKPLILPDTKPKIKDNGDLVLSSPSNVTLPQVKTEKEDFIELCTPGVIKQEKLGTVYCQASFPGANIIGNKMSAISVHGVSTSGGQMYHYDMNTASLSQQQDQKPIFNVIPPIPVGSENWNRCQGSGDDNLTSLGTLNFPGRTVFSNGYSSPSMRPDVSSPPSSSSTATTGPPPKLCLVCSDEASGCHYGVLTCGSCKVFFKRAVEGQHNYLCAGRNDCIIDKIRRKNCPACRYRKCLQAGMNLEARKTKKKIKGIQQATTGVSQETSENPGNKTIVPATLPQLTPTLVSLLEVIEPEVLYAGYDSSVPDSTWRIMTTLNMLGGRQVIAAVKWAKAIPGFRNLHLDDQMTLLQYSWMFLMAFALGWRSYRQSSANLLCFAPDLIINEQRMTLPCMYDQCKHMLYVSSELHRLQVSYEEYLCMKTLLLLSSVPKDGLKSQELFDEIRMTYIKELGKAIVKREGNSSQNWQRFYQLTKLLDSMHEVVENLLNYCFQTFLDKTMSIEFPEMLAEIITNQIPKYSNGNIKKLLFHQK
How it was run: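 Quantitative HTS using CellSensor MMTV-bla HeLa cells in charcoal/dextran-treated serum; compounds tested up to 92 uM. After 18 h at 37 C, CCF4 dye reported reporter induction.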

[15] = molecular target: Peroxisome proliferator-activated receptor gamma (Homo sapiens) (UniProt P37231); experiment: qHTS assay for small molecule antagonists of peroxisome proliferator-activated receptor gamma signaling (AID 588537; active = well fitted inhibition curve with a large enough effect in the signal ratio, with a control signal flat, not every such curve was filed as active; the % refers to the signal ratio;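 also: reporter cells co-stimulated with 50 nM rosiglitazone agonist during compound treatment; % of control where 0% means no effect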)
Chain of Peroxisome proliferator-activated receptor gamma (Homo sapiens) (P37231 whole entry, looked up): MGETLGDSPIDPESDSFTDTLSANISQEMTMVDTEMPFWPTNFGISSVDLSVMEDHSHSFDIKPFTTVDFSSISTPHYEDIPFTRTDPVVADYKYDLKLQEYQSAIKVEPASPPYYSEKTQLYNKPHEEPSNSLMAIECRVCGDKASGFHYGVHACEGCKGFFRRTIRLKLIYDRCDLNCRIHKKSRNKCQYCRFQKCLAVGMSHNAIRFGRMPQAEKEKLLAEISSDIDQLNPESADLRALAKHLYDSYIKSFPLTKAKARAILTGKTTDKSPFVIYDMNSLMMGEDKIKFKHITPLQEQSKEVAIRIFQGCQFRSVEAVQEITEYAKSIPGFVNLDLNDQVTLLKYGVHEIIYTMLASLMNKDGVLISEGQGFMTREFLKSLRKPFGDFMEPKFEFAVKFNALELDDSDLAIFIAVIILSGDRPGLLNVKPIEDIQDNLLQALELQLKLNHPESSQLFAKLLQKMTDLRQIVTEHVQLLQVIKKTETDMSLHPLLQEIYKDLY
How it was run: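 Inhibitors of agonist-stimulated UAS-bla reporter activity were sought in HEK293 cells; rosiglitazone (50 nM) defined full signal and DMSO baseline. Curves fitted to Hill model gave IC50 and efficacy.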

[16] = molecular target: Thyroid hormone receptor beta (Homo sapiens) (UniProt P10828); experiment: qHTS assay for small molecule agonists of thyroid hormone receptor beta signaling (AID 588545; calls by dose curve)
Chain of Thyroid hormone receptor beta (Homo sapiens) (P10828 whole entry, looked up): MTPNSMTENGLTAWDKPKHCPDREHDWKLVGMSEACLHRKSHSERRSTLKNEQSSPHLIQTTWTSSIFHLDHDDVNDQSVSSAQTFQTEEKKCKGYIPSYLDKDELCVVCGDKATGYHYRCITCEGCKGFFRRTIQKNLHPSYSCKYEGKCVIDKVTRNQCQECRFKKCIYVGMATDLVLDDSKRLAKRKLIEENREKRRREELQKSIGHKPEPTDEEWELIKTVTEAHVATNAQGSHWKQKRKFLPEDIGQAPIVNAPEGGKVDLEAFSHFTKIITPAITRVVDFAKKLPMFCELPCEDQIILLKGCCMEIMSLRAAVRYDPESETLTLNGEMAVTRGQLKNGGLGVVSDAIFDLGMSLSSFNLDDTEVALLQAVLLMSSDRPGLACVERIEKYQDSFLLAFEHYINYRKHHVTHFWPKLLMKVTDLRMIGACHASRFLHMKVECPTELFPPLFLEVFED
How it was run: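 Agonist-mode beta-lactamase reporter assay, HEK 293 cells, 2% charcoal/dextran FBS; cells plated 4 hrs, compound 18 hrs at 37 C, CCF4 2 hrs RT. Normalized to 10 nM T3 (100%) and DMSO (0%); Hill fit gives EC50, efficacy.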

[17] = molecular target: Thyroid hormone receptor beta (Homo sapiens) (UniProt P10828); experiment: qHTS assay for small molecule antagonists of thyroid hormone receptor beta signaling (AID 588547; active = well fitted inhibition curve with a large enough effect in the signal ratio, with a control signal flat, not every such curve was filed as active; the % refers to the signal ratio;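 also: cells stimulated with 0.4 nM T3 agonist during compound exposure; series mostly up to about 77 µM; % is scaled to controls: 0 for no effect and ±100 for the full control effect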); conditions: TR-UAS-bla HEK293, beta-lactamase ratio, antagonist mode, 18 h
How it was run: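 Inhibition of T3-driven (0.4nM final) beta-lactamase reporter activity was measured over 0.59 nM to 92 uM compound after 18 h at 37 C. The cells were GripTite HEK293 TR-UAS-bla in charcoal/dextran-stripped serum, with CCF4 ratio read-out and IC50 from Hill fits.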

[18] = molecular target: Voltage-gated inwardly rectifying potassium channel KCNH2 (Homo sapiens) (UniProt Q12809); experiment: qHTS Assay for Small Molecule Inhibitors of the Human hERG Channel Activity (AID 588834);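 also: top concentration of the series differs between compounds; % is scaled to controls: 0 for no effect and ±100 for the full control effect; lower thallium flux fluorescence means stronger hERG block; nearly all actives have a fitted effect of over 50% in size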
Chain of Voltage-gated inwardly rectifying potassium channel KCNH2 (Homo sapiens) (Q12809 whole entry, looked up): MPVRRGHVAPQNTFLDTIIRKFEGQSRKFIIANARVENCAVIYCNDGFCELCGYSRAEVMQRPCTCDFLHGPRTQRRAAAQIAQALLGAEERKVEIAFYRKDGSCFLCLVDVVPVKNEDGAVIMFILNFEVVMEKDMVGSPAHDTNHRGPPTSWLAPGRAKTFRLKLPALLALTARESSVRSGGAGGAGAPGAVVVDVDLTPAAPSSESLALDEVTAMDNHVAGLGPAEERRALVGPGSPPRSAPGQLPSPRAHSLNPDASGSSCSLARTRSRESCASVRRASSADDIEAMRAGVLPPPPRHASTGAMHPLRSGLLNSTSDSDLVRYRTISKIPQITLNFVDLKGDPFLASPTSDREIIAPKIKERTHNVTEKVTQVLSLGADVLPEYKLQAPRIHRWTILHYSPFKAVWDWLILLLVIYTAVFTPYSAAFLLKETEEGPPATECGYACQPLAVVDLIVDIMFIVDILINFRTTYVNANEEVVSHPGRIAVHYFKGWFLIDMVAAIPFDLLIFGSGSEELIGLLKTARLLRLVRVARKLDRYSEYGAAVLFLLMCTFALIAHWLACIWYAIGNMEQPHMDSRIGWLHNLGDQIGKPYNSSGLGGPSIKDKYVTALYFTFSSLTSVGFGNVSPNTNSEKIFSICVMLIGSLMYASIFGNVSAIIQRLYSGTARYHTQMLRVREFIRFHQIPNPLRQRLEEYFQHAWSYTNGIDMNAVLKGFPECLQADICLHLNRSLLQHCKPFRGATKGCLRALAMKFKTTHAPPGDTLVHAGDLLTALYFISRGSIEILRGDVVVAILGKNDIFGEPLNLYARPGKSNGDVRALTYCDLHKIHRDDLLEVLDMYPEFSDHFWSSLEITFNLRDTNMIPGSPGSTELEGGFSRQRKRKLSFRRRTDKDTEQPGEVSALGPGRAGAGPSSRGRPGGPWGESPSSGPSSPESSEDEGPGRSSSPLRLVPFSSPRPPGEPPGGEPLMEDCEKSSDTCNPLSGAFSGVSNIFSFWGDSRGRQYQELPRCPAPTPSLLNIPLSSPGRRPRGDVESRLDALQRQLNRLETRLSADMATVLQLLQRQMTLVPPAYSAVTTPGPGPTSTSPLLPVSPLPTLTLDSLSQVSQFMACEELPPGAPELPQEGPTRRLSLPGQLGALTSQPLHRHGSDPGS
How it was run: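 U2OS cells BacMam-transduced with hERG, 2000 cells/well, compound ~10 min at 37 °C before stimulation buffer. FluxOR thallium flux fluorescence read kinetically on FDSS; decrease indicates block; AC50 from Hill fits.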

[19] = qHTS assay for small molecule agonists of the antioxidant response element (ARE) signaling pathway (AID 651741; active = well fitted activation curve with a large enough effect in the signal ratio; the % refers to the signal ratio; also: % of control where 0% means no effect)
How it was run: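 Seeding 2,000 ARE-bla HepG2 cells per well preceded a 5 h incubation at 37 C/5% CO2 and a 16 h compound exposure at 37 C. Beta-lactamase reporter activity was then quantified by fluorescence after 2 h with LiveBLAzer B/G FRET substrate.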

[20] = qHTS assay for small molecule activators of the p53 signaling pathway (AID 651743; active = well fitted activation curve with a large enough effect in the signal ratio, not every such curve was filed as active; the % refers to the signal ratio; also: series mostly up to about 92 µM; % of control where 0% means no effect); conditions: HCT-116 p53RE-bla, beta-lactamase FRET ratio, 16 h; activation: stronger effect = higher value
How it was run: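 Screen for p53 pathway agonists uses stably transfected p53RE-bla HCT-116 cells, 4,000 per well, treated 16 h at 37 C with compounds in DMSO.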

[21] = qHTS assay for small molecule activators of the nuclear factor-kappa B (NF-kB) signaling pathway (AID 651749; active = well fitted activation curve with a large enough effect in the signal ratio; the % refers to the signal ratio; also: series mostly up to about 77 µM; % of control where 0% means no effect); conditions: NF-kB-bla ME-180 cells, beta-lactamase FRET ratio, 16 h; activation: stronger effect = higher value
How it was run: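 Stably transfected ME-180 line; NF-kB response element upstream of beta-lactamase. Treatment: compound or DMSO, 16 hr. Detection: fluorescent FRET substrate.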

[22] = qHTS assay for small molecule disruptors of the mitochondrial membrane potential - 1 hr assay (AID 651754; calls by dose curve; also: % is scaled to controls: 0 for no effect and ±100 for the full control effect; nearly all actives have a fitted effect of over 35% in size)
How it was run: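 Steps: seed HepG2 cells and let attach overnight; pin-transfer compound or vehicle; incubate 1 hr at 37C; add Mito-MPS dye for 30 min; read two-channel fluorescence for monomer and aggregate forms.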

[23] = qHTS assay for small molecule disruptors of the mitochondrial membrane potential - 5 hr assay (AID 651755; calls by dose curve; also: % is scaled to controls: 0 for no effect and ±100 for the full control effect; nearly all actives have a fitted effect of over 40% in size)
How it was run: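 HepG2, 2,000 cells/well, overnight attach; cpd or DMSO 5 hr, 37C/5% CO2; Mito-MPS 30 min 37C; fluor 490/535 + 540/590 nm.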

[24] = molecular target: Tumor necrosis factor (Homo sapiens) (UniProt P01375); experiment: qHTS assay to identify small molecules that stimulate Tumor Necrosis Factor-alpha (TNF-alpha) secretion (AID 651757; active = well fitted curve in the direction sought with a large enough effect in the signal ratio; the % refers to the signal ratio; also: 0% is about no effect)
Chain of Tumor necrosis factor (Homo sapiens) (P01375 whole entry, looked up): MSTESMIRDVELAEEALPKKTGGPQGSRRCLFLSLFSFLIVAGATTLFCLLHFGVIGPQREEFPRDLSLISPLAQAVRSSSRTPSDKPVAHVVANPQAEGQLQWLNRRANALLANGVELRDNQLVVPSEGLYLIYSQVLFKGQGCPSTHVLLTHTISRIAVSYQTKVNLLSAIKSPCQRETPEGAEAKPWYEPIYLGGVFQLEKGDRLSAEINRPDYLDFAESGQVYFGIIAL
How it was run: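 Secreted TNF-alpha from compound-treated THP-1 cells (17 hrs, 37 C) was quantified with a homogeneous time-resolved fluorescence antibody assay.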

[25] = qHTS assay to identify small molecules that stimulate interleukin-8 (IL-8) secretion (AID 651758; active = well fitted activation curve with a large enough effect in the signal ratio; the % refers to the signal ratio; also: 0% is about no effect)
How it was run: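 Secreted IL-8 measured by TR-FRET sandwich (cryptate and XL665 antibodies) from THP-1 cells exposed to compound overnight (16 hrs, 37 C).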

[26] = qHTS assay for environmental chemicals that activate the Aryl hydrocarbon Receptor (AhR) signaling pathway (AID 651777); conditions: 1A2-DRE human hepatoma cells, luciferase, 24 h; activation: stronger effect = higher value; also: % of control where 0% means no effect; nearly all actives have a fitted effect of over 15% in size
How it was run: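 Induction of CYP1A2 transcription through AhR is detected by luciferase in 1A2-DRE hepatoma cells. Compounds or DMSO act for 24 hr at 37 C before a 30 min One-Glo step at room temperature.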

[27] = molecular target: Peroxisome proliferator-activated receptor alpha (Homo sapiens) (UniProt Q07869); experiment: qHTS assay for small molecule agonists of the peroxisome proliferator-activated receptor alpha (PPARalpha) signaling pathway (AID 651778); conditions: PathHunter PPARalpha complementation, chemiluminescence, 6 h; stronger effect = higher value; also: % of control where 0% means no effect
Chain of Peroxisome proliferator-activated receptor alpha (Homo sapiens) (Q07869 whole entry, looked up): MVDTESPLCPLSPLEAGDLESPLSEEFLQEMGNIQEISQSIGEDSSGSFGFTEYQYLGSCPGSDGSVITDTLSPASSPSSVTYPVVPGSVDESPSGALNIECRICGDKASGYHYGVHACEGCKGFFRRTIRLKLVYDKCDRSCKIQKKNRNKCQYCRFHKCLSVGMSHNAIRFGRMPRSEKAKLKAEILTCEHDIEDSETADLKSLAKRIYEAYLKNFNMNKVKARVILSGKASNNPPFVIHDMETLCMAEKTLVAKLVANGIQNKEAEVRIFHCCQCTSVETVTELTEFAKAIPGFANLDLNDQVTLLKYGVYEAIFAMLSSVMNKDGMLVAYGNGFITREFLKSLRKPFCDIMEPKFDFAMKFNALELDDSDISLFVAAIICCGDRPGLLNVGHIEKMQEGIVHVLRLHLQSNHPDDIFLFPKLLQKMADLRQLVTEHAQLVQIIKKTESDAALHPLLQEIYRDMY
How it was run: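 Chemiluminescence from complemented enzyme reported PPARalpha activation in cells after 6 hr of compound treatment at 37 C. The detection reagent was incubated for 60 min at room temperature, and compounds were scored as agonists.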

[28] = qHTS assay for small molecule agonists of the antioxidant response element (ARE) signaling pathway measured by Nrf2-dependant transcriptional activity (AID 720636; active = well fitted curve in the direction sought with a large enough effect in the repeat runs; an effect the other way counts as inactive or inconclusive;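 also: HepG2 cells with an ARE-driven luciferase reporter; % of control where 0% means no effect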)
How it was run: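 We exposed ARE-luc HepG2 cells, seeded in assay medium with 1% dialyzed FBS and allowed 6 hr to adhere, to test compounds overnight (16 hr, 37 C) before measuring luciferase with ONE-Glo.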

[29] = qHTS assay for small molecule antagonists of the retinoid-related orphan receptor gamma (ROR-gamma) signaling pathway - cell viability counter screen (AID 720652; active = well fitted curve in the direction sought with a large enough effect in the repeat runs; an effect the other way counts as inactive or inconclusive)
How it was run: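 Cytotoxicity is quantified via intracellular ATP (CellTiter-Glo luminescence) in doxycycline-induced CHO ROR response element-luciferase reporter cells treated with compound for 16 hr at 37 C, 5% CO2.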

[30] = qHTS assay for cell viability of HEK293 cells (AID 743288); conditions: ATP luminescence (CellTiter-Glo), 18 h; max response: stronger effect = lower value; also: % is scaled to controls: 0 for no effect and ±100 for the full control effect; nearly all actives have a fitted effect of over 50% in size
How it was run: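 Parental HEK293 cells, 2,000 per well, preincubated at least 5 h at 37 C, then exposed to compounds in DMSO for 18 h at 37 C. Viability by CellTiter-Glo ATP luminescence after 30 min at room temperature.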

[31] = qHTS assay for cell viability of the p53RE-bla HCT-116 cell line (AID 743292)
How it was run: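 In this qHTS counter-screen, metabolically competent p53RE-bla HCT-116 cells were counted via their ATP content. Compounds were applied for 16 h at 37 C and luciferase-coupled luminescence was measured.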

[32] = qHTS for Inhibitors of the Functional Ribonucleoprotein Complex (vRNP) of Lassa (LASV) Arenavirus: LASV Primary Screen - GLuc reporter signal (AID 1347082; calls by dose curve; tested in HEK293 reporter line; also: series mostly up to about 57 µM; % is scaled to controls: 0 for no effect and ±100 for the full control effect; nearly all actives have a fitted effect of over 60% in size)
[33] = qHTS for Inhibitors of the Functional Ribonucleoprotein Complex (vRNP) of Lassa (LASV) Arenavirus: Viability assay - alamar blue signal for LASV Primary Screen (AID 1347083; calls by dose curve; tested in HEK293 reporter line; also: series mostly up to about 57 µM; % is scaled to controls: 0 for no effect and ±100 for the full control effect; nearly all actives have a fitted effect of over 80% in size)
[34] = qHTS for Inhibitors of the Functional Ribonucleoprotein Complex (vRNP) of Lymphocytic Choriomeningitis Arenaviruses (LCMV): Viability assay - alamar blue signal for LCMV Primary Screen (AID 1347085; calls by dose curve; tested in HEK293 reporter line)
[35] = molecular target: Nucleoprotein (Lymphocytic choriomeningitis virus (strain Armstrong)) (UniProt P09992); experiment: qHTS for Inhibitors of the Functional Ribonucleoprotein Complex (vRNP) of Lymphocytic Choriomeningitis Arenaviruses (LCMV): LCMV Primary Screen - GLuc reporter signal (AID 1347086; calls by dose curve)

COC1=CC(=O)OC(CCc2ccc3c(c2)OCO3)C1 (stereo not given)
inactive: outcome [1] | outcome [2] | outcome [3] | outcome [4] | outcome [5] | outcome [6] | outcome [7] | outcome [8] | outcome [9] | outcome [10] | outcome [11] | Potency [12] | Potency [13] | activation [14] 3.34% | Potency [15] | Potency [16] | activity change % (negative = inhibition) [17] -2% | Potency [18] | Potency [19] | activation [20] -6.75% | activation [21] -0.795% | Potency [22] | Potency [23] | outcome [24] | Potency [25] | activation [26] 9.51% | max response [27] -0.116% | Potency [28] | outcome [29] | max response [30] -5.17% | outcome [31] | Potency [32] | Potency [33] | Potency [34] | Potency [35]
